ATXN2 expr inh: ATXN2 expression inhibition; HEK-293 ATXN2-luciferase reporter, luminescence, 24 h; Potency, µM (highest dose often 57 µM), without a hit: at the highest dose activity change, negative = inhibition, actives largely listed as inhibitors; 0.72% of 360,000 active; AID 1745845; also: % is scaled to controls: 0 for no effect and ±100 for the full control effect; nearly all actives have a fitted effect of over 55% in size
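qHTS (up to 57 uM final) was run with 24 h compound exposure of reporter cells at 37 °C. Each well was multiplexed: SteadyGlo luminescence measured ATXN2-luciferase expression after a fluorogenic Gly-Phe-AFC viability readout (25 uM final).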
ATXN viability: cell viability loss in ATXN counter-screen; Potency, µM (doses to about 56.7 µM), hits mostly cytotoxic; S2 cells (HEK-293 line with an ATXN2-luciferase reporter) viability, CellTiter-Fluor protease fluorescence, 24 h; 0.49% of 400,000 active; also: nearly all actives have a fitted effect of over 40% in size
HT1080-NT tox: kills 2HG-producing HT-1080-NT fibrosarcoma cells. Potency, µM (highest dose often 46.1 µM), for the others: top-dose activity, negative = less viability, usual class: cytotoxic. HT-1080-NT fibrosarcoma viability, CellTiter-Glo ATP luminescence, 48 h. AID 686970. 1.6% of 360,000 active;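 also: NT is the 2HG producing partner of a matched IDH1 knockdown line; 0% = DMSO-treated cells and -100% = media-only wells without cells; nearly all actives have a fitted effect of over 55% in size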
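HT-1080-NT fibrosarcoma cells (2HG-overproducing), 750 cells/well in RPMI with 5% FBS, dosed after 2 h and incubated 48 h at 37C. CellTiter-Glo luminescence normalized to DMSO and no-cell wells; concentration-response curves fitted and classed.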
TGFb SMAD3 inh: blocks TGF-b signaling. HepG2 CAGA-GFP TGF-b/SMAD3 reporter, GFP fluorescence, 18 h; TGF-beta stimulated, 500 pg/mL final. Potency, µM (series often up to 46.1 µM), for the others: at the highest dose activity, negative = inhibition, actives largely listed as inhibitors. 1.2% of 410,000 active. AID 588855; also: % is scaled to controls: 0 for no effect and ±100 for the full control effect; nearly all actives have a fitted effect of over 65% in size
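Smad-responsive CAGA-GFP expression was quantified in HEPG2 cells exposed to compounds and 500 pg/mL final TGF-beta for 18 h at 37 degrees C; unstimulated wells defined full inhibition.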
HT1080 IDH1KD tx: kills HT-1080 cells with IDH1 knockdown | HT-1080 IDH1 knockdown viability, ATP luminescence, 48 h | AID 686971 | Potency, µM (series often up to 46.1 µM), without a hit: at the highest dose activity, negative = toxicity, hits mostly cytotoxic | 2% of 360,000 active;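 also: 0% = DMSO wells and -100% = cell-free medium wells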
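Using the IDH1-knockdown HT-1080 line run in the same batch and compound series as the NT line, viability after 48 h at 37 °C was determined by CellTiter-Glo luminescence and expressed as % activity.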
HepG2 viability: HepG2 cytotoxicity, counter-screen for TGF-b inhibitors; Potency, µM (series often up to 46.1 µM), inactives show at the top dose activity change, negative = cytotoxicity, usual class: cytotoxic; AID 588856; 0.76% of 410,000 active; HepG2 CAGA-GFP viability, ATP luminescence, 18 h
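CellTiter-Glo luminescence gave cytotoxicity after 18 hours at 37 degrees C. The cells were HepG2 CAGA-GFP in 1% FBS DMEM, stimulated with 500 pg/mL TGF-beta after compound addition. %Activity was normalised to no-cell wells (complete cell-killing) and DMSO (no toxicity), and curves were fitted and classified.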
Starred values were filed as active, the others as inactive; i = inactive; ? = inconclusive; . = no result shown; ! = repeats disagree; [ ] = dose if it differs, or a comment. In the library only some 3.8% were active in any assay of this set; here they are far more common. Calls follow the shape of the dose curve; as a rule, active = well fitted curve in the direction sought with a large enough effect; inconclusive = small, poorly fitted or top-dose-only effect, or another doubt; inactive = no such curve, though single readings can be large; an effect the other way counts as inactive or inconclusive. Potency is read from the fitted curve at half-maximal effect.

SMILES	ATXN2 expr inh	ATXN viability	HT1080-NT tox	TGFb SMAD3 inh	HT1080 IDH1KD tx	HepG2 viability
COc1ccc(C)cc1S(=O)(=O)n1cnc(C)c1	0%	i	2%	21%	0%	10%
COc1cc(=O)n2c(c1C(=O)N(C)Cc1cscn1)CCN(Cc1ccc3c(c1)OCCO3)CC2	.	i	.	.	.	.
CCN(CC)c1ccc(-c2nn3c(-c4n[nH]c5c4CCC5)nnc3s2)cc1	4%	i	1.5µM*	?	2.3µM*	-67%
COc1cccc(Cn2nnc(C(=O)NCCc3ccc(Cl)cc3)c2N)c1	-11%	i	-5%	?	-7%	18µM*
Cc1cc(C)n(-c2ccc(C(=O)N3CCc4c(cnc(C)c4CNC(=O)c4ccccc4F)C3)cc2)n1	.	i	.	.	.	.
CC(C)Oc1ccc(/C=N/NC(N)=S)cc1	35%	i	?	-23%	15µM*	-2%
Cc1ccc(F)c(C2C3C=CCCC3(C)C(=O)N2Cc2ccccc2)c1 (stereo unspecified)	.	.	.	?	.	-6%
Cc1c(C(=O)NCC(C)(C)N2CCOCC2)cnn1-c1ncc2c(n1)-c1ccccc1CC2	.	i	.	.	.	.
CCN1CCCC1CNC(=O)c1cnn(-c2ncc3c(n2)-c2ccc(OC)cc2CC3)c1C1CC1 (stereo unspecified)	.	i	.	.	.	.
Cn1c(=O)c2ccccc2n2c(CCC(=O)N3CCN(c4cccc(Cl)c4)CC3)nnc12	.	.	.	-21%	.	0%
COc1ccccc1-c1cc(C(=O)NN)[nH]n1	9%	i	21µM*	25%	13µM*	7%
COc1ccc(N2CC(NC(=O)CCc3ccccc3)CC2=O)cc1OC (stereo unspecified)	9%	i	.	?	.	1%
CCCCCNC(=O)N1CCC(CN(Cc2ccc(Cl)cc2)Cc2ccc([N+](=O)[O-])s2)C1 (stereo unspecified)	27µM*	.	.	.	.	.
COc1ccc(C2=CC(=O)N(Nc3ccccc3)C2=O)cc1	-27%	i	?	?	16µM*	-151%
C/C(=N\NC(=O)c1ccc(NS(=O)(=O)c2cccs2)cc1)c1ccc(O)cc1O	-64%	i	?	?	23µM*	-2%
CCN(CC(=O)NCc1ccc(F)cc1)C(=O)/C=C/c1ccc(S(=O)(=O)N(CC)CC)cc1	-22%	i	16µM*	4%	4.6µM*	-6%
COc1cc(-c2coc3c(C(=O)NCc4ccc(N(C)C)cc4)cccc23)ccc1O	?	?	?	1%	?	-22%
COc1cc2nc(N(C)C)c(CNC3CCOC(C)(C)C3)cc2c(OC)c1OC (stereo unspecified)	.	i	.	.	.	.
C#CCOCCOCCOCCNc1nc(N2CCN(C(=O)CCCCCCCCCCNC(=O)[C@@H](CCSC)n3cc(CCO)nn3)CC2)nc(N2CCN(C(=O)CCCCCCCCCCNC(=O)[C@H]([C@@H](C)CC)n3cc(CCCCCN)nn3)CC2)n1	28µM*	14µM*	?	?	?	-101%
N=c1ccn(CC(=O)c2ccc(-c3ccccc3)cc2)cc1	3µM*	i	?	?	16µM*	-26%
CCC(=O)N(C1=C(NC)C(=O)c2ccccc2C1=O)C(C)C	.	?	4.6µM*	?	9.2µM*	-71%
COc1ccc(Nc2nc(N)nc(CCl)n2)cc1	.	?	1.5µM*	0%	23µM*	-49%
COC(=O)c1ccccc1-c1cc(C)cc2c1OC(CNC(=O)c1occc1C)C2 (stereo unspecified)	.	i	.	.	.	.
CCOC(=O)C(C(=O)OCC)C1N=C(N)N=C2Oc3ccccc3N21 (stereo unspecified)	7%	i	?	?	10µM*	-40%
Cc1cc(Nc2ccc(C)c(Cl)c2)n2nc(Cc3ccccc3)nc2n1	-3%	i	.	?	.	-19%
SMILES	ATXN2 expr inh	ATXN viability	HT1080-NT tox	TGFb SMAD3 inh	HT1080 IDH1KD tx	HepG2 viability
COc1ccc(S(=O)(=O)Nc2ccccc2)cc1	-20%	i	-18%	-2%	-16%	-1%
Cc1nc(NC(=O)c2ccccc2)sc1C	.	i	-20%	9%	-13%	16µM*
Cc1ccc(C(=O)c2sc(Nc3ccccc3)c(S(=O)(=O)c3ccccc3)c2N)c(C)c1	-3%	i	.	8%	.	-29%
c1ccc(-c2sc3ccccc3c2-c2ccc(OCCN3CCOCC3)cc2)cc1	2%	i	0%	-1%	-2%	-15%
Oc1ccc(C[C@@H](CN2CCCC2CN2C(=S)NC[C@@H]2Cc2ccccc2)N2C[C@H](Cc3ccccc3)N(CC3CCCCC3)C2=S)cc1 (stereo partly specified)	1%	i	1%	.	8%	.
CC(=O)C1=C(c2ccc(Br)cc2)C(=O)c2ccccc2C1=O	3.5µM*	7.1µM*	13µM*	?	13µM*	-99%
N#Cc1c(O)c2c(-c3ccc(-c4ccccc4O)cc3)csc2[nH]c1=O	-9%	.	.	.	.	.
CCCn1nc([N+](=O)[O-])c(C(C#N)c2nc3ccccc3s2)c(Cl)c1=O (stereo unspecified)	-1%	i	2.8µM*	?	1.1µM*	11µM*
CCn1c(=O)n(-c2cccc(Cl)c2)c(=O)c2sc3ccccc3c21	3%	?	.	-5%	.	3%
Cc1cc(Cl)ccc1NC(=O)CCC(=O)N/N=C/c1cc([N+](=O)[O-])ccc1O	-3%[11.3 µM]	i	-18%	-20%	-22%	-3%
CS(=O)(=O)c1sc(C#N)c2c1C(=O)CC(c1ccccc1)C2 (stereo unspecified)	5µM*	6.3µM*	6.5µM*	?	23µM*	-100%
O=C(CCC(=O)Nc1ccc(Br)cc1)N/N=C/c1ccccc1O	?	i	10µM*	-2%	13µM*	-16%
NC(=O)NS(=O)(=O)c1ccc(Cl)cc1	8%	i	.	.	.	.
NC1=NC(c2ccc(Cl)cc2)C(C(=O)c2ccccc2)N1 (stereo unspecified)	.	?	18µM*	?	15µM*	-7%
CN1N=C(C(C)(C)C)CC1=O	-15%	i	?	?	18µM*	-156%
CN1CCN(c2ccc(S(=O)(=O)N3CCCCC3)cc2NC(=O)/C=C/c2ccc(OC(F)F)cc2)CC1	-34%	i	?	?	?	-100%

Assay outcomes as filed in PubChem BioAssay.
